# Experimental data taken from the supplement of paper PMC11732987, “Enantioselective OTUD7B fragment discovery through chemoproteomics screening and high-throughput optimisation” (Communications Chemistry, 2025).
# Compound: CN(Cc1cccc(OCc2ccccc2C)c1)C(=O)CCl
# Assay: log2 ratio of Biotin-Ahx-Ub-VS probe labelling (compound/DMSO); higher = less target engagement, active = hit call of the paper (q ≤ 0.05, log2 ratio ≤ -1)
# Settings: compound concentration: 50uM; treatment time: 3 h
# Method: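 Round 2 competitive ABPP in HEK293T lysate. Purified HTC-D2B compounds were tested at 50 and 200 µM for 3 h, followed by Biotin-Ahx-Ub-VS enrichment and diaPASEF LC-MS/MS. Values are the average log2 ratio (compound/DMSO) from an unpaired t-test (n=3 treated, n=26 DMSO).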
# UniProt Q9UPU5, sequence (Q9UPU5 whole entry): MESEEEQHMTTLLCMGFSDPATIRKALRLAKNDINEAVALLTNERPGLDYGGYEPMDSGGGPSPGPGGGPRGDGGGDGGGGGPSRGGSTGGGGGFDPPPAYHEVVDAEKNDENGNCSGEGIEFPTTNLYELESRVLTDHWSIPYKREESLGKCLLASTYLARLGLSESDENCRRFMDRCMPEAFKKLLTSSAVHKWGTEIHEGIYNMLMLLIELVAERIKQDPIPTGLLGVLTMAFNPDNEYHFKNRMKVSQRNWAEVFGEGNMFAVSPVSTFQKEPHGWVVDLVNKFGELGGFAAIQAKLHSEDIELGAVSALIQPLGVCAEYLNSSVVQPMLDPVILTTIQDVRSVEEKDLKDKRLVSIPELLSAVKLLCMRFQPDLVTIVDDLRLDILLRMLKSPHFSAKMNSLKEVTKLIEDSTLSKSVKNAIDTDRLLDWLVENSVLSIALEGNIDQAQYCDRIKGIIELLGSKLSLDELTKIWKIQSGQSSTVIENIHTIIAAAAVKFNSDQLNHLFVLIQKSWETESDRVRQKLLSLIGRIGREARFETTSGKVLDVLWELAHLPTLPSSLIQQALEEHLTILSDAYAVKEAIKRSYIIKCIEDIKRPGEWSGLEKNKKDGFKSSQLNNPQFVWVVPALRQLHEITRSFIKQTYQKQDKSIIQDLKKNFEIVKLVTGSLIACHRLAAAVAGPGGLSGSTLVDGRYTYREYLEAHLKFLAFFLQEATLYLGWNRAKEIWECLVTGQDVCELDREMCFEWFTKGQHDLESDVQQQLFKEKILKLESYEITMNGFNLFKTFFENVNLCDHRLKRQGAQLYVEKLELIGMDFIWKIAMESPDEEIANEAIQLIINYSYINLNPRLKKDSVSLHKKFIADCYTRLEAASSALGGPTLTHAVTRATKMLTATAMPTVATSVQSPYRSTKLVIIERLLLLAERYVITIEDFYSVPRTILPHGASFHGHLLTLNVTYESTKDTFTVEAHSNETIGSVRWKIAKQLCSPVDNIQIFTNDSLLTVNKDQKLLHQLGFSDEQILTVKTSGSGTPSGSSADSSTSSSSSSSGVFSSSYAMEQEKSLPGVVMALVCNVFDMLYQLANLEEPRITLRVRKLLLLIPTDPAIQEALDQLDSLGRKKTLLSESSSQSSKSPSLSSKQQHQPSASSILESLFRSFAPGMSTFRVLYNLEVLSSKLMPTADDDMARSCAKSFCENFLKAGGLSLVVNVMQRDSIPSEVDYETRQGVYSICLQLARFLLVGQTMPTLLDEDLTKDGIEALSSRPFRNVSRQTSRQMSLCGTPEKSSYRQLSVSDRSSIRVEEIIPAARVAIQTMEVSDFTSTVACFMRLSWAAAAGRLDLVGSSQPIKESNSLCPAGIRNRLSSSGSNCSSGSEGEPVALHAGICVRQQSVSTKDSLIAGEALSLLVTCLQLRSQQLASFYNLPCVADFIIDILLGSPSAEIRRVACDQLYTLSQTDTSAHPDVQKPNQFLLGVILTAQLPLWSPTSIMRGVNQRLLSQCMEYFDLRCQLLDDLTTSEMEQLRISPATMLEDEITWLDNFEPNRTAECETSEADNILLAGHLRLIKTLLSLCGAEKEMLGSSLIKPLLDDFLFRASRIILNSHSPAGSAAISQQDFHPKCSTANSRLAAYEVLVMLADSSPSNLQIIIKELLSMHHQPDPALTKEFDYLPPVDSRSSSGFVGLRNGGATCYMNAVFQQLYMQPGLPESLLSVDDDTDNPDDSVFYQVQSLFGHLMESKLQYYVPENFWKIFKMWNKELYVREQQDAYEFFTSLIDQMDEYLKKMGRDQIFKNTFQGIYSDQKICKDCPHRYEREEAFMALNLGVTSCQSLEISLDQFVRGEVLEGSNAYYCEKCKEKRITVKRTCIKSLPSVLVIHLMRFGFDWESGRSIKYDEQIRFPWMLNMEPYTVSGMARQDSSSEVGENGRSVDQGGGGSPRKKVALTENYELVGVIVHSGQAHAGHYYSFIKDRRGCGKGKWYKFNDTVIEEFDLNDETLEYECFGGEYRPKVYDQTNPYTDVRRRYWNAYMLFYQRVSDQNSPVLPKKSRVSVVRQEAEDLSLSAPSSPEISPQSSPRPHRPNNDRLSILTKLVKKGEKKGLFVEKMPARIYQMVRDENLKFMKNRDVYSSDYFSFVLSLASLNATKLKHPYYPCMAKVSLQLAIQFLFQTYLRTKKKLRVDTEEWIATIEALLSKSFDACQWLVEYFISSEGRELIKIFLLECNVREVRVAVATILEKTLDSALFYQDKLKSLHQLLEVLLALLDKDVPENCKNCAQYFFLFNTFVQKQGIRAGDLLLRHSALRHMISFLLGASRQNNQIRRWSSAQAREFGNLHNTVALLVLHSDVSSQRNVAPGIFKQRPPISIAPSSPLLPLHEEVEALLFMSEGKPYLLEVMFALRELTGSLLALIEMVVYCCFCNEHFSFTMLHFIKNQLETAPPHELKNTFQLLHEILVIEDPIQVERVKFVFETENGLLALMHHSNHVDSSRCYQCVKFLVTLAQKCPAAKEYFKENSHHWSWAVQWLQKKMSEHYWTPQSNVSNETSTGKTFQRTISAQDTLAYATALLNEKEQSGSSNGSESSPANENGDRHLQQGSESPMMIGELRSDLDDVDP
# UniProt P40818, sequence (P40818 whole entry): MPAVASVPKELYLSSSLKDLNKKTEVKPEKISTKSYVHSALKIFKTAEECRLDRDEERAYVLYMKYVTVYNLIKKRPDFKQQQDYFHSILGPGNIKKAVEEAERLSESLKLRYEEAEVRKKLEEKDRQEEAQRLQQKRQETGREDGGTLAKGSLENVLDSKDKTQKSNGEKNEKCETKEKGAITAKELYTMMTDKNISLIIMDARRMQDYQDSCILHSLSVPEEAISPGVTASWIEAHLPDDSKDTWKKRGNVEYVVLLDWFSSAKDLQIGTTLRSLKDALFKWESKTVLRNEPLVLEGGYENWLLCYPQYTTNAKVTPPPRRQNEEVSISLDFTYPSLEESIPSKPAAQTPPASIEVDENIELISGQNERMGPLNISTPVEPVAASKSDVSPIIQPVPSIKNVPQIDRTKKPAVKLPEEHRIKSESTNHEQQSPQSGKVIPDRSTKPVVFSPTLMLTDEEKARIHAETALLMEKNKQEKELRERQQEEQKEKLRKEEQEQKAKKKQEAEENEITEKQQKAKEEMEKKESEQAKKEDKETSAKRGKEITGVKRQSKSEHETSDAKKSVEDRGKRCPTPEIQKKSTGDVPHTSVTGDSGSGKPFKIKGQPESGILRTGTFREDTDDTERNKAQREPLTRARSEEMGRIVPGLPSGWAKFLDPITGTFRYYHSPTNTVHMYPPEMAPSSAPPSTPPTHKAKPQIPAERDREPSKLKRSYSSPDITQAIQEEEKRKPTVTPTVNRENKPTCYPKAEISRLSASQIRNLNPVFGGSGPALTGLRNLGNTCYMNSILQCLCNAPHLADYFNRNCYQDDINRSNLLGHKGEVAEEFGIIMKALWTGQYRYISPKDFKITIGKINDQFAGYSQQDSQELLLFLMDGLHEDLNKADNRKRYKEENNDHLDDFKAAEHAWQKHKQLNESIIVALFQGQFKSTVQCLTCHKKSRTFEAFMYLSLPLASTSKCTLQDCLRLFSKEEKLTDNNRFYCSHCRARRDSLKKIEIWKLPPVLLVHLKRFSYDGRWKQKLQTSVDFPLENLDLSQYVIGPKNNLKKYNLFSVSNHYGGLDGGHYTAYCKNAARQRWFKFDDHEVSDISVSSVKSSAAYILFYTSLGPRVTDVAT
# UniProt Q8N6M0, sequence (Q8N6M0 whole entry): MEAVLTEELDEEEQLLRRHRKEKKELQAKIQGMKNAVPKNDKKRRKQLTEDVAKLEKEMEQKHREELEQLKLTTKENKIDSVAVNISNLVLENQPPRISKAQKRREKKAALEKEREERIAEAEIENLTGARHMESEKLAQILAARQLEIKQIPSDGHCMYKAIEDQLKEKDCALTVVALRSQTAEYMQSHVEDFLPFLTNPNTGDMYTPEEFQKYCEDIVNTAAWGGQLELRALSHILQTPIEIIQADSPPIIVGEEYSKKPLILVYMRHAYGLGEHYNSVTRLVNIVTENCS
# UniProt Q9UHP3, sequence (Q9UHP3 whole entry): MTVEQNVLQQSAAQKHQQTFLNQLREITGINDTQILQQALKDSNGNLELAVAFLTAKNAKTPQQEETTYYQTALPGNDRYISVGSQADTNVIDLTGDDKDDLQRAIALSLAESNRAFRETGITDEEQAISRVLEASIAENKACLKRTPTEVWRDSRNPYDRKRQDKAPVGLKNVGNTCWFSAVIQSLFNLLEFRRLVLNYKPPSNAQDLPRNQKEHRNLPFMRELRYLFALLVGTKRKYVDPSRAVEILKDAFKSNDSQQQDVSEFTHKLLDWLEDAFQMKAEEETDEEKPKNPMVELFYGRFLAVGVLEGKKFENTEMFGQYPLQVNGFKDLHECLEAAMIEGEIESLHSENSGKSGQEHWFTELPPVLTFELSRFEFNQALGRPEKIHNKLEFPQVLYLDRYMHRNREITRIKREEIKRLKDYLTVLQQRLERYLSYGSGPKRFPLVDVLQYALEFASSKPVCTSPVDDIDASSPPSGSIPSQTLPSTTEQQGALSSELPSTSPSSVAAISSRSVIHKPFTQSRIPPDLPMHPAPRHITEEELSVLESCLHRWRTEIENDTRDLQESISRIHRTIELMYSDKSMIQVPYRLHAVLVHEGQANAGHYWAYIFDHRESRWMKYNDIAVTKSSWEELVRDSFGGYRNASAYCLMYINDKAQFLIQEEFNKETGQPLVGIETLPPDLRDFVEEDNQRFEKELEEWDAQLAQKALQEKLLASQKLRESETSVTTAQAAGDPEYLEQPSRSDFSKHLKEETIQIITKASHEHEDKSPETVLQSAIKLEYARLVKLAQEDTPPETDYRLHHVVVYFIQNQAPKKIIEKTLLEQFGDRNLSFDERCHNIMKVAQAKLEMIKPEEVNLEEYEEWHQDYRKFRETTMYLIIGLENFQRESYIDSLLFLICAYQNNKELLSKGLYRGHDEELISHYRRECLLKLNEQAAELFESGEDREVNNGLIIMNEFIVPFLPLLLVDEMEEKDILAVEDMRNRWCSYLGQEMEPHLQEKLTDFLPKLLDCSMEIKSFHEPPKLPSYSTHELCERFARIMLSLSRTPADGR
row,Target,log2 ratio of Biotin-Ahx-Ub-VS probe labelling
1,USP34 (UniProt Q70CQ2),0.154 (inactive)
2,USP25 (UniProt Q9UHP3),-1.05 (active)
3,ALG13 (UniProt Q9NP73),0.469 (inactive)
4,USP42 (UniProt Q9H9J4),0.101 (inactive)
5,PRPF8 (UniProt Q6P2Q9),-0.075 (inactive)
6,USP48 (UniProt Q86UV5),-0.235 (inactive)
7,USP22 (UniProt Q9UPT9),-0.278 (inactive)
8,USP54 (UniProt Q70EL1),-1.29 (active)
9,USP46 (UniProt P62068),-0.515 (inactive)
10,USP9X (UniProt Q93008),-0.553 (inactive)
11,OTUD6B (UniProt Q8N6M0),-0.59 (inactive)
12,USP36 (UniProt Q9P275),-0.207 (inactive)
13,USP8 (UniProt P40818),-0.488 (inactive)
14,USP24 (UniProt Q9UPU5),-0.993 (inactive)
15,UCHL1 (UniProt P09936),-0.437 (inactive)
16,ATXN3 (UniProt P54252),-0.719 (inactive)
17,USP10 (UniProt Q14694),-0.287 (inactive)
18,USP19 (UniProt O94966),-1 (active)
19,USP5 (UniProt P45974),-0.113 (inactive)
20,OTUB1 (UniProt Q96FW1),-0.366 (inactive)

# Same assay, conditions: compound concentration: 200uM; treatment time: 3 h
row,Target,log2 ratio of Biotin-Ahx-Ub-VS probe labelling
1,USP34 (UniProt Q70CQ2),-0.582 (inactive)
2,USP25 (UniProt Q9UHP3),-0.67 (inactive)
3,ALG13 (UniProt Q9NP73),-0.522 (inactive)
4,USP42 (UniProt Q9H9J4),0.171 (inactive)
5,PRPF8 (UniProt Q6P2Q9),0.0126 (inactive)
6,USP48 (UniProt Q86UV5),-0.552 (inactive)
7,USP22 (UniProt Q9UPT9),-0.429 (inactive)
8,USP54 (UniProt Q70EL1),-0.985 (inactive)
9,USP46 (UniProt P62068),-0.89 (inactive)
10,USP9X (UniProt Q93008),-1.59 (active)
11,OTUD6B (UniProt Q8N6M0),-0.817 (inactive)
12,USP36 (UniProt Q9P275),-0.146 (inactive)
13,USP8 (UniProt P40818),-0.321 (inactive)
14,USP24 (UniProt Q9UPU5),-2.02 (active)
15,UCHL1 (UniProt P09936),-0.268 (inactive)
16,ATXN3 (UniProt P54252),-1.1 (active)
17,USP10 (UniProt Q14694),-0.0982 (inactive)
18,USP19 (UniProt O94966),-1.76 (active)
19,USP5 (UniProt P45974),-0.0873 (inactive)
20,OTUB1 (UniProt Q96FW1),0.0592 (inactive)
